Growth inhibition data for 21 compounds are collected here from PubChem BioAssay (NCI).

This is part of a sample that, as a whole, favours compounds with a hit. Of some 79,000 tested, about 15% had one in any assay. Unmarked numbers belong to inactive results. Activity calls are given as the source filed them. Rule as the data show it: active = growth inhibition above about 70%; inactive = the rest.

Test [1] can be described thus: NCI Yeast Anticancer Drug Screen. Data for the rad50 strain (AID 155).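 Also: 0% = growth of vehicle-only cultures of the same strain.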 As to conditions: S. cerevisiae rad50 strain growth inhibition; at 50.0 µM; stronger effect = higher value. Put shortly:
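Inhibition values express reduced yeast growth in compound-treated cultures relative to vehicle-treated controls.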

Test [2] can be described thus: NCI Yeast Anticancer Drug Screen. Data for the mec2-1 strain (AID 157). The settings on record: S. cerevisiae mec2-1 strain, at 50.0 µM, stronger effect = higher value. Put shortly: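 Using mec2-1 yeast: add compound, measure growth, express inhibition versus vehicle-treated cultures.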
A short description of test [3]: NCI Yeast Anticancer Drug Screen. Data for the sgs1 mgt1 strain (AID 161).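 Also: 0% = growth of cultures given vehicle only.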 The settings on record: S. cerevisiae sgs1 mgt1 strain, at 50.0 µM, stronger effect = higher value. Put shortly:
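Yeast cells carrying a defined DNA-repair defect were exposed to test compounds. Growth inhibition was measured relative to vehicle-treated controls.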

A short description of test [4]: NCI Yeast Anticancer Drug Screen. Data for the cln2 rad14 strain (AID 165).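 Also: 0% = growth equal to vehicle treated cultures.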 The settings on record: S. cerevisiae cln2 rad14 strain, at 50.0 µM, stronger effect = higher value. The method, boiled down:
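Yeast strain cln2 rad14, bearing defects in cell cycle control and DNA repair, serves as the test system; values reflect growth inhibition compared with vehicle.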

Test [5] is described as follows: NCI Yeast Anticancer Drug Screen. Data for the bub3 strain (AID 167). As to conditions: S. cerevisiae bub3 mutant strain, at 50.0 µM, stronger effect = higher value. Put shortly:
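Steps: expose the mutant yeast strain to compound; grow alongside vehicle-treated cultures; measure growth; express inhibition against the vehicle cultures.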

The nature of test [6]: NCI Yeast Anticancer Drug Screen. Data for the mlh1 rad18 strain (AID 175). The settings on record: S. cerevisiae mlh1 rad18 strain growth inhibition; at 50.0 µM; stronger effect = higher value. The method, boiled down:
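Steps: expose repair-defective yeast to compound; measure growth; express inhibition against vehicle-treated controls.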

Turning to `Nc1ccc(Cn2cnc3c(=O)[nH]cnc32)cc1`, the growth inhibition is -11.7% in test [1]; -6.45% in test [2]; 7.7% in test [3]; -45.9% in test [4]; 6.85% in test [5]; -5.4% in test [6].

As for `CC(=O)/C=C\C1CC2C=CC1C2` (stereo unspecified), the growth inhibition in test [1] was -11.6%; in test [2], -10.2%; in test [3] it was 3.65%; in test [4], 17.1%; in test [5] it was -20.4%; in test [6], 31.6%.

Regarding `O=C1c2ccccc2CN(C(=Nc2ccccc2)Nc2ccccc2)c2ccccc21`, the growth inhibition in test [1] was 15.1%; in test [2], 2.95%; in test [3], -0.55%; in test [4] it was -25.7%; in test [5], -0.7%; in test [6], 14.9%.

On to `CN(C)CCNC(=O)c1ccc2nc3c(nc2c1)C(=O)c1ccccc1-3`, for which the growth inhibition is -9.4% in test [1]; -2.85% in test [2]; 31.3% in test [3]; 36.8% in test [4]; 3.6% in test [5]; 15.9% in test [6].

On to `FC(F)(F)C(F)(F)C(F)(F)c1nnnn1-c1ccccc1`, for which the growth inhibition in test [1] is 10.8%; in test [2] it was -0.8%; in test [3] it was -17.1%; in test [4], 3.3%; in test [5] it was -13.3%; in test [6], -17.1%.

As for `CCCCNC(C(=O)c1ccccc1)c1ccccc1` (stereo unspecified), the growth inhibition is 4.85% in test [1]; 17.1% in test [2]; 0.45% in test [3]; -16.6% in test [4]; 13.9% in test [5]; 26.4% in test [6].

For the compound `O=C(Nc1ccccc1)c1ccccc1C(O)(c1ccccc1)c1ccc(Cl)cc1` (stereo unspecified), the growth inhibition is 84.7% (active) in test [1]; 14% in test [2]; 77% (active) in test [3]; 11.1% in test [4]; 52% in test [5]; 56.3% in test [6].

Consider `CC12CC(=O)NN=C1c1ccccc1C2` (stereo unspecified), for which the growth inhibition in test [1] is 4.35%; in test [2], -10.8%; in test [3] it was 18.1%; in test [4], 29.6%; in test [5] it was -6.8%; in test [6] it was -2.8%.

On to `NC(=O)C1=CCCC1`, for which the growth inhibition in test [1] is 6%; in test [2], -0.1%; in test [3] it was 0.5%; in test [4], 10.2%; in test [5], 12.8%; in test [6], -3.3%.

On to `CCCCC1=C(C)C/C(=N/Nc2ccc([N+](=O)[O-])cc2[N+](=O)[O-])C(C)C1CCCC` (stereo unspecified), for which the growth inhibition was 3.7% in test [1]; 2.8% in test [2]; -13.6% in test [3]; 8.15% in test [4]; 3.3% in test [5]; 21.9% in test [6].

As for `NC1=NC2(COC(c3ccccc3)(c3ccccc3)c3ccccc3)OC(COC(c3ccccc3)(c3ccccc3)c3ccccc3)C(O)C2O1` (stereo unspecified), the growth inhibition in test [1] was 28.4%; in test [2] it was -5.4%; in test [3] it was 30.6%; in test [4] it was 5.25%; in test [5], 34.4%; in test [6], 13.4%.

With `O=C(CCc1cc(O)ccc1O)OCCc1ccccc1`, the growth inhibition in test [1] is 30.9%; in test [2], 71.2% (active); in test [3] it was 91.6% (active); in test [4], 85.3% (active); in test [5] it was 88.4% (active); in test [6], 91.5% (active).

For `O=NN(Cc1ccccc1)c1ccc(OCc2ccccc2)c(NC(=O)CCC2OCCO2)c1`, the growth inhibition in test [1] was 6.95%; in test [2], 4.25%; in test [3] it was 30.4%; in test [4], 7.05%; in test [5], 39.9%; in test [6], 9.5%.

For the compound `CN(C)CC1CN(C)CC(CN(C)C)C1(O)C(C(=O)N(C)C)c1ccccc1` (stereo unspecified), the growth inhibition is 75.2% (active) in test [1]; 50% in test [2]; 65.2% in test [3]; 36.4% in test [4]; 49.7% in test [5]; 62.2% in test [6].

On to `COc1cc2cc[n+]3c(C)c4ccc(OC)c(OC)c4cc3c2cc1OC` (tested in a mixture with another compound), for which the growth inhibition in test [1] is -4.15%; in test [2] it was 17.2%; in test [3], -5.3%; in test [4], -10.8%; in test [5] it was -3.55%; in test [6], 6.65%.

For the compound `CCCC(/C=N/Nc1ccc([N+](=O)[O-])cc1[N+](=O)[O-])=C\c1ccccc1`, the growth inhibition is -12.1% in test [1]; -29.2% in test [2]; 10.6% in test [3]; -22.9% in test [4]; 27.1% in test [5]; -50% in test [6].

For the compound `N#CCC(=O)N/N=C(\C(=O)Nc1ccc(Cl)c(Cl)c1)C1CN(c2ccccc2)N=C1N` (stereo unspecified), the growth inhibition in test [1] was 24.4%; in test [2], 6.9%; in test [3], -11.8%; in test [4] it was -44.4%; in test [5], 0.45%; in test [6], -8.4%.

Take `NC(=S)N/N=C\c1ncccc1OCc1cccc(N)c1`: the growth inhibition is 32.3% in test [1]; 46.9% in test [2]; 42% in test [3]; 5.6% in test [4]; 37.4% in test [5]; 29.2% in test [6].

For `CCCC[P+](CCCC)(CCCC)c1ccccc1`, the growth inhibition in test [1] is -12.7%; in test [2] it was 12.3%; in test [3] it was -0.05%; in test [4], -32.1%; in test [5] it was -8.95%; in test [6] it was -1.4%.

In the case of `Cc1ccc(S(=O)(=O)NCCCN(CCCNS(=O)(=O)c2ccc(C)cc2)S(=O)(=O)c2ccc(C)cc2)cc1`, the growth inhibition is -8.25% in test [1]; -10.8% in test [2]; -5.1% in test [3]; -70.5% in test [4]; -19.4% in test [5]; -12.2% in test [6].

In the case of `O=[N+]([O-])c1ccc(OC2CC3C4C=CC3C2C4)c([N+](=O)[O-])c1` (stereo unspecified), the growth inhibition is -27.9% in test [1]; -17.1% in test [2]; -5.45% in test [3]; 20.8% in test [4]; -9.6% in test [5]; -24.6% in test [6].
